78 compounds from PubChem BioAssay AID1852 (Sanford-Burnham Center for Chemical Genomics, 2009) can be followed below.

Out of some 2,500 compounds screened, about 1,100 (44%) were called active. The set was probably picked from earlier hits. The list shows a part of the results. Values without a mark were called inactive.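 The calls were made as follows: active = inhibition above 50% at 4 µM in the single-point screen; inactive = inhibition of 50% or less.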

A short description of this experiment: blockers of TNF-a NF-kB luciferase induction – cell-based, HEK293T NF-kB-Luc, luminescence, selectivity assay for NOD1/NOD2 signaling inhibitor project, primary screen (AID 1852). To be noted: TNF-a induced, 14 h, at 4 µM, stronger effect = higher value.
Turning to `CCC(C)C(NC(=O)CCCNC(=O)CCC(=O)OC1O[C@H]2OC3(C)CC[C@H]4[C@H](C)CCC(C1C)C24OO3)C(=O)O` (stereo partly drawn), the inhibition was 87.7% (active).
The value for `CCCCCCn1c(=O)c(C(=O)Nc2cnccn2)c(O)c2ccccc21` was 52.2% (active).
The same measure for `COc1ccc(-c2cc(-c3ccccc3)[n+](C)c(-c3ccccc3)c2)cc1`: 46.4%.
The same measure for `C[C@H]1CCC[C@@H](O)CCC/C=C/c2cc(O)cc(O)c2C(=O)O1`: 73.6% (active); for `CCn1ccnc1CN1CCCC(C(=O)c2cc(Cl)ccc2OC)C1` (stereo not drawn): 0.8%.
As for `CCn1nc(-c2ccccc2)nc2c(=O)n(C)c(=O)nc1-2`, the inhibition was 99.1% (active).
The same measure for `CN1C(=O)NC(=O)/C(=C\C=C\c2ccccc2[N+](=O)[O-])C1=O`: 72.4% (active); for `Cc1ccc(N2C(=O)NC(=O)/C(=C\C=C\c3ccco3)C2=O)cc1`: 9.7%; for `CCCCn1c(=O)c(C(=O)Nc2cnccn2)c(O)c2ccccc21`: 3.4%.
The value for `O=C1NC(=O)N(Cc2ccco2)C(=O)/C1=C/C=C/c1ccco1` was -10.1%; that for `Cc1cccc(OCCn2cccc2/C=C2/C(=O)NC(=O)N(Cc3ccco3)C2=O)c1` was 9.6%.
The same measure for `COc1cccc(N2C(=O)/C(=C/c3ccc(C)o3)C(=O)NC2=S)c1`: 40.9%; for `CC(C)[C@H]1C(=O)O[C@H](C(C)C)C(=O)N(C)[C@@H](C(C)C)C(=O)O[C@H](C(C)C)C(=O)N(C)[C@@H](C(C)C)C(=O)O[C@H](C(C)C)C(=O)N1C`: 90.7% (active).
With `NC(=O)c1cn(C2OC(CO)C(O)C2O)c2ncnc(N)c12` (stereo not drawn), the inhibition is 99.9% (active).
The same measure for `O=c1c2ccccc2nc(/C=C/c2ccccc2O)n1-c1ccccc1O`: 64.8% (active); for `Cc1cccc(-n2c(O)c(/C=C3/C(c4ccccc4)=Nc4ccccc43)c(=O)[nH]c2=O)c1`: 32.8%.
The same measure for `Nc1nonc1C(=O)N/N=C/c1ccc([N+](=O)[O-])o1`: 31.1%; for `CCCCCn1c(=O)c(C(=O)Nc2cnccn2)c(O)c2ccccc21`: 53.4% (active); for `O=C(c1ccc(Cl)cc1)C1CCCN(Cc2ccc3ncccc3c2)C1` (stereo not drawn): 29.7%.
In the case of `O=C1NC(=O)N(CCc2ccc(F)cc2)C(=O)/C1=C\C=C\c1ccccc1`, the inhibition was 56% (active).
With `O=C1NC(=O)N(c2ccccc2)C(=O)/C1=C/C=C/c1ccco1`, the inhibition was 32%.
`C=C1C(=O)O[C@@H]2C[C@@H](C)[C@@H]3C=CC(=O)[C@@]3(C)[C@@H](OC(=O)CC(=O)O[C@H]3[C@@H]4C(=C)C(=O)O[C@@H]4C[C@@H](C)[C@@H]4C=CC(=O)[C@]43C)[C@H]12`: the inhibition was 103% (active).
For the compound `Cc1nc2c(=O)n(C)c(=O)nc-2n(C)n1`, the inhibition was 99.4% (active).
The value for `COc1ccc(-n2c(O)c(/C=C3\C=Nc4ccc(Br)cc43)c(=O)[nH]c2=O)cc1` was 23.8%; that for `COc1ccc(-n2c(/C=C/c3ccc(O)cc3)nc3ccccc3c2=O)cc1` was 3.4%; that for `CN1CCN(c2ncnc3ccc(Br)cc23)CC1` was 33%.
On to `C=C1C(=O)O[C@@H]2C[C@@H](C)[C@@H]3C=CC(=O)[C@@]3(C)[C@@H](O)[C@H]12`, for which the inhibition was 104% (active).
The same measure for `COC(=O)[C@]12OC[C@]34C([C@@H](O)[C@@H]1O)[C@]1(C)CC(=O)C(O)=C(C)[C@@H]1C[C@H]3OC(=O)[C@H](O)[C@@H]24` (stereo partly drawn): 76.8% (active).
The value for `C=C1C(=O)O[C@@H]2C[C@@H](C)[C@@H]3C4OC4C(=O)[C@@]3(C)[C@@H](O)[C@H]12` (stereo partly drawn) was 96.7% (active); that for `CC(=O)OC[C@]12CCC(C)=C[C@H]1O[C@@H]1[C@H](O)[C@@H](OC(C)=O)[C@@]2(C)[C@]12CO2` was 102% (active).
Take `COc1cc(OC)c(OC)cc1/C=C1/C(=O)NC(=O)N(Cc2ccccc2)C1=O`: the inhibition was 29.5%.
The same measure for `Cc1ccc(Sc2ccc(C=C3C(=O)N(C)C(=O)N(C)C3=O)o2)cc1`: -5.5%; for `O=Cc1cn(Cc2cccc([N+](=O)[O-])c2)c2ccccc12`: 86.7% (active).
The value for `CC(C)CCn1c(=O)c(C(=O)Nc2ccccc2S(N)(=O)=O)c(O)c2ccccc21` was -7.2%; that for `CC(C)(C)c1ccc(CSc2cnn(C(C)(C)C)c(=O)c2Cl)cc1` was 48.3%; that for `Cc1ccc(/C=C2\C(=O)NC(=S)N(c3ccccc3F)C2=O)s1` was 106% (active).
For `C[C@@H]1O[C@@H](O[C@H]2C[C@@H](O)[C@]3(CO)[C@H]4[C@H](O)C[C@]5(C)[C@@H](C6=CC(=O)OC6)CC[C@]5(O)[C@@H]4CC[C@]3(O)C2)[C@H](O)[C@H](O)[C@H]1O`, the inhibition was 106% (active).
The same measure for `O=C1NC(=O)N(c2ccccc2)C(=O)/C1=C\C=C\c1ccccc1`: 45.9%.
The value for `O=c1[nH]c(=O)n(-c2ccccc2F)c(O)c1/C=C1\C=Nc2ccccc21` was 14.8%; that for `Cc1cc(C)cc(N2C(=O)NC(=O)/C(=C/c3cccn3-c3ccc(Cl)cc3)C2=O)c1` was -24%; that for `CC(=O)c1c(C)n(C2CCCCC2)c2ccc(O)cc12` was 90% (active).
Turning to `COc1ccc(-[n+]2c(-c3ccccc3)cc(-c3ccc(C)cc3)cc2-c2ccccc2)cc1`, the inhibition is 75.4% (active).
The same measure for `COC1CC(OC2CCC3(C)C(CCC4C3CCC3(C)C(C5=CC(=O)OC5)C(OC(C)=O)CC43O)C2)OC(C)C1OC1OC(COC2OC(CO)C(O)C(O)C2O)C(O)C(O)C1O` (stereo not drawn): 94.7% (active).
The value for `O=C1C(=O)c2ccccc2-c2ccccc21` was 104% (active); that for `CC(C)N1C(=O)/C(=C/C=C/c2ccco2)C(=O)N(Cc2ccco2)C1=O` was 22.9%.
The same measure for `CN1C2CCC1/C(=C/c1ccccn1)C(=O)/C2=C\c1ccccn1`: 102% (active); for `COc1ccc(Oc2cc(NC(=O)c3nn(C)cc3[N+](=O)[O-])cc([N+](=O)[O-])c2)cc1`: 61.5% (active); for `CN1C(=O)/C(=C/c2cccn2-c2ccc3ccccc3c2)C(=O)NC1=S`: 5.6%.
Consider `O=C1NC(=S)N(c2ccccc2F)C(=O)/C1=C\c1cccs1`, for which the inhibition was -11.1%.
The same measure for `C=C1C(=O)O[C@H]2C[C@@H](C)[C@@H]3C=CC(=O)[C@@]3(C)C[C@H]12`: 108% (active); for `CC(C)CC(NC(=O)CCCNC(=O)CCC(=O)OC1O[C@H]2OC3(C)CC[C@H]4[C@H](C)CCC(C1C)C24OO3)C(=O)O` (stereo partly drawn): 55.3% (active).
The value for `CCC(C)NC(=O)CCC(=O)OC1O[C@H]2OC3(C)CC[C@H]4[C@H](C)CCC(C1C)C24OO3` (stereo partly drawn) was 52.3% (active).
Regarding `O=C(c1ccc(C(F)(F)F)cc1)C1CCCN(Cc2ccncc2)C1` (stereo not drawn), the inhibition was 30.7%.
The value for `Cc1cccc(-n2c(/C=C/c3ccc([N+](=O)[O-])o3)nc3ccccc3c2=O)c1` was 91.9% (active); that for `O=c1c2ccccc2nc(/C=C/c2ccc([N+](=O)[O-])o2)n1-c1ccc(O)cc1` was 89.7% (active); that for `CCN1/C(=C\C=C\C2=[N+](CC)c3ccccc3C2(C)C)C(C)(C)c2ccccc21` was 101% (active).
The value for `O=c1nc(/C=C/c2ccc(Cl)cc2Cl)cc(C(F)(F)F)[nH]1` was -105%; that for `CN1/C(=C\C=C\C2=[N+](C)c3ccc4ccccc4c3C2(C)C)C(C)(C)c2ccccc21` was 87.9% (active).
The value for `O=C1NC(=O)N(Cc2ccccc2)C(=O)/C1=C/C=C/c1ccco1` was 36.6%; that for `CCCCCn1c(=O)c(C(=O)Nc2ccccc2S(N)(=O)=O)c(O)c2ccccc21` was -7%; that for `CCOc1ccc(-c2cc(C)[n+](CCN(CC)CC)c(-c3ccc(OCC)cc3)c2)cc1` was 51.9% (active).
With `C=CCn1c(O)c(C(C)=NCc2cc(OC)cc(OC)c2)c(=O)[nH]c1=O`, the inhibition is 16%.
With `C=C(C=O)CC1CC(O)[C@]2(C)OC3CC4OC5C[C@]6(C)O[C@]7(C)CCC8OC9C[C@]%10(C)OC%11C(C)=CC(=O)OC%11CC%10OC9C[C@@H](C)C8OC7CC6O[C@]5(C)CC5OC5C4OC3CC2O1` (stereo partly drawn), the inhibition is 80.4% (active).
The same measure for `C[C@]12CCC3C(CCC4=CC(O)CC[C@@]43/C=N/O)C1(O)CCC2C1=CC(=O)OC1` (stereo partly drawn): 97.3% (active); for `CCOc1ccc(-c2c(C)n(-c3ccc(OCC)cc3)c3[n+]2CCCCC3)cc1`: 87% (active).
The value for `O=C(c1cc(-c2ccc(Cl)cc2)n(-c2ccc(Cl)cc2Cl)n1)N1CCOCC1` was -36%; that for `CCCCN=C[C@]12CCC(O)CC1(O)CCC1[C@@H]2CC[C@]2(C)[C@H](C3C=CC(=O)O3)CCC12O` (stereo partly drawn) was 92.1% (active).
Regarding `O=C1NC(=O)N(Cc2ccc(F)cc2)C(=O)/C1=C\C=C\c1ccco1`, the inhibition was 89.3% (active).
For `O=C(c1ccc(Cl)cc1)C1CCCN(Cc2cccc3ncccc23)C1` (stereo not drawn), the inhibition is 29.9%.
For `CCCCCCCn1c(=O)c(C(=O)Nc2cnccn2)c(O)c2ccccc21`, the inhibition was 34.9%.
The same measure for `O=c1c2ccccc2nc(/C=C/c2ccc3c(c2)OCO3)n1-c1ccccc1`: -34.6%; for `CC[C@@]1(O)C(=O)OCc2c1cc1n(c2=O)Cc2cc3ccccc3nc2-1`: 98.4% (active).
Regarding `C=CCN1C(=O)NC(=O)/C(=C/C=C/c2ccccc2)C1=O`, the inhibition was 49.4%.
The same measure for `CC(=O)c1cn(Cc2ccccc2F)c2ccccc12`: 31.5%; for `CC1=CC(=Cc2sc3ccccc3[n+]2C)C=C(C)O1`: 43.4%; for `Cc1ccccc1-n1c(O)c(/C=C2/C(c3ccccc3)=Nc3ccccc32)c(=O)[nH]c1=O`: 16.1%.
The same measure for `CCn1nc(/C=C/c2ccccc2)nc2c(=O)n(C)c(=O)nc1-2`: 104% (active); for `CN(C)c1ccc(-[n+]2c(-c3ccccc3)cc(-c3ccccc3)cc2-c2ccccc2)cc1`: 94.6% (active).
